Results published in PubChem BioAssay (NCI).
Compounds without any hit were thinned out: in the full panel of roughly 79,000, 15% have a hit. The source made the active and inactive calls. No stated cut-off is given here; in the data, active means growth inhibition above about 70%; inactive means the rest.

How the values were obtained:
[1] = NCI Yeast Anticancer Drug Screen. Data for the rad50 strain (AID 155);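 further: 0% = growth of vehicle-only cultures of the same strain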; conditions: S. cerevisiae rad50 strain growth inhibition, active compounds read high
Outline: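 Growth of the mutant yeast was measured after compound exposure and referenced to vehicle-treated cultures.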

[2] = NCI Yeast Anticancer Drug Screen. Data for the mec2-1 strain (AID 157); conditions: S. cerevisiae mec2-1 strain, active compounds read high
Outline: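 Compounds were applied to mec2-1 yeast cells. Their growth was then compared with that of vehicle-treated cultures to give growth inhibition.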

[3] = NCI Yeast Anticancer Drug Screen. Data for the sgs1 mgt1 strain (AID 161);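 further: 0% = growth of cultures given vehicle only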; conditions: S. cerevisiae sgs1 mgt1 strain, active compounds read high
Outline: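 Compounds are added to genetically altered yeast, and growth is compared with cultures given vehicle alone to give percent inhibition.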

[4] = NCI Yeast Anticancer Drug Screen. Data for the cln2 rad14 strain (AID 165);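 further: 0% = growth equal to vehicle treated cultures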; conditions: S. cerevisiae cln2 rad14 strain, active compounds read high
Outline: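 Strain: cln2 rad14 yeast, altered in cell cycle control and DNA damage repair. Read-out: growth inhibition vs vehicle.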

[5] = NCI Yeast Anticancer Drug Screen. Data for the bub3 strain (AID 167); conditions: S. cerevisiae bub3 mutant strain, active compounds read high
Outline: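 Whole-cell yeast assay. The mutant strain was incubated with compounds, and growth inhibition was determined by comparison with vehicle-treated cells.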

[6] = NCI Yeast Anticancer Drug Screen. Data for the mlh1 rad18 strain (AID 175); conditions: S. cerevisiae mlh1 rad18 strain growth inhibition, active compounds read high
Outline: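 A repair-deficient yeast strain is exposed to test compound, and growth is scored relative to vehicle-treated controls.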

[7] = at 5.0 µM (retest, dose inferred, filed as 0.5)
[8] = at 50.0 µM (retest, dose inferred, filed as 5.0)

Measured: growth inhibition

CN(C)c1ncnc2c1ncn2C1OC(CO)C2NP(=O)(N(CCCl)CCCl)OC21 (stereo not given)
active: [1]; [8] 80% | [1]; at 50.0 µM 87.9% | [3]; at 50.0 µM 71.2%
inactive: [1]; [7] 1% | [2]; [7] -3% | [2]; [8] 24% | [2]; at 50.0 µM -1.35% | [3]; [7] -3% | [3]; [8] 63% | [4]; [7] 8% | [4]; [8] 5% | [4]; at 50.0 µM 13.6% | [5]; [7] 0% | [5]; [8] 48% | [5]; at 50.0 µM 12.6% | [6]; [7] -17% | [6]; [8] 23% | [6]; at 50.0 µM 28.4%

OC1CCCC2CCCNC12 (stereo not given)
active: [1]; [7] 84% | [1]; [8] 97% | [1]; at 50.0 µM 86.4% | [2]; [7] 79% | [2]; [8] 98% | [2]; at 50.0 µM 90% | [3]; [7] 97% | [3]; [8] 98% | [3]; at 50.0 µM 90% | [4]; [7] 81% | [4]; [8] 98% | [4]; at 50.0 µM 86.3% | [5]; [7] 96% | [5]; [8] 98% | [5]; at 50.0 µM 91.8% | [6]; [7] 73% | [6]; [8] 97% | [6]; at 50.0 µM 91.2%

CCCCCCCCCCCCCCCCCC[N+](C)(C)C (tested in a mixture with another compound)
active: [1]; [7] 99% | [1]; [8] 99% | [2]; [7] 98% | [2]; [8] 99% | [3]; [7] 99% | [3]; [8] 99% | [3]; at 50.0 µM 73.5% | [4]; [7] 78% | [4]; [8] 98% | [5]; [7] 99% | [5]; [8] 97% | [6]; [7] 99% | [6]; [8] 99%
inactive: [1]; at 50.0 µM 2.1% | [2]; at 50.0 µM 13.1% | [4]; at 50.0 µM 13.2% | [5]; at 50.0 µM -1.15% | [6]; at 50.0 µM -2.5%

c1ccc(C(c2ccccc2)c2cccnc2)cc1
active: [1]; [8] 97% | [1]; at 50.0 µM 89.2% | [2]; [8] 98% | [2]; at 50.0 µM 91.2% | [3]; [8] 98% | [3]; at 50.0 µM 91.6% | [4]; [8] 97% | [4]; at 50.0 µM 88.9% | [5]; [8] 98% | [5]; at 50.0 µM 91.7% | [6]; [8] 100% | [6]; at 50.0 µM 90.8%
inactive: [1]; [7] 61% | [2]; [7] 59% | [3]; [7] 16% | [4]; [7] 55% | [5]; [7] 52% | [6]; [7] 54%

C[C@@H]1C[C@@H]([C@H](O)CC2CC(=O)NC(=O)C2)C(=O)[C@@H](C)C1
active: [1]; [7] 95% | [1]; [8] 99% | [1]; at 50.0 µM 92% | [2]; [7] 98% | [2]; [8] 100% | [2]; at 50.0 µM 93.6% | [3]; [7] 94% | [3]; [8] 99% | [3]; at 50.0 µM 94.2% | [4]; [7] 98% | [4]; [8] 99% | [4]; at 50.0 µM 90.7% | [5]; [7] 98% | [5]; [8] 99% | [5]; at 50.0 µM 93.7% | [6]; [7] 93% | [6]; [8] 99% | [6]; at 50.0 µM 92.1%

c1ccc(N=c2snc(-c3ccccc3)s2)cc1
inactive: [1]; [7] 2% | [1]; [8] 2% | [2]; [7] -3% | [2]; [8] -2% | [2]; at 50.0 µM 46.8% | [3]; [7] 4% | [3]; [8] 3% | [4]; [7] 3% | [4]; [8] -2% | [4]; at 50.0 µM 6.4% | [5]; [7] -4% | [5]; [8] 2% | [6]; [7] 5% | [6]; [8] 6%
active: [1]; at 50.0 µM 91.1% | [3]; at 50.0 µM 73.5% | [5]; at 50.0 µM 82.5% | [6]; at 50.0 µM 80.2%

O=C(CCl)OCc1ccccc1
inactive: [1]; [7] 1% | [1]; [8] 14% | [1]; at 50.0 µM 34.1% | [2]; [7] 3% | [2]; [8] 21% | [2]; at 50.0 µM 30.7% | [3]; [7] 0% | [3]; [8] 18% | [3]; at 50.0 µM 10.3% | [4]; [7] 5% | [4]; [8] 10% | [4]; at 50.0 µM -21.9% | [5]; [7] -3% | [5]; [8] 5% | [5]; at 50.0 µM 5.4% | [6]; [7] 5% | [6]; [8] 20% | [6]; at 50.0 µM 55%

Nc1c([N+](=O)[O-])cc(Cl)cc1[N+](=O)[O-]
active: [1]; [8] 84% | [1]; at 50.0 µM 73.8% | [2]; [8] 89% | [3]; [8] 98% | [3]; at 50.0 µM 94.2% | [5]; [8] 86% | [6]; [8] 97% | [6]; at 50.0 µM 78.3%
inactive: [1]; [7] 1% | [2]; [7] 0% | [2]; at 50.0 µM 63.8% | [3]; [7] 1% | [4]; [7] 1% | [4]; [8] 28% | [4]; at 50.0 µM -14.6% | [5]; [7] -3% | [5]; at 50.0 µM 64.7% | [6]; [7] 2%

Oc1c(Cl)cc(Cl)c2ccccc12
inactive: [1]; [7] 11% | [2]; [7] 7% | [2]; [8] 38% | [2]; at 50.0 µM 27.6% | [3]; [7] 4% | [3]; [8] 63% | [4]; [7] 5% | [4]; [8] 14% | [4]; at 50.0 µM -18.9% | [5]; [7] 12% | [5]; [8] 44% | [5]; at 50.0 µM 9.2% | [6]; [7] 13%
active: [1]; [8] 71% | [1]; at 50.0 µM 86.5% | [3]; at 50.0 µM 91.5% | [6]; [8] 74% | [6]; at 50.0 µM 87%

O=[N+]([O-])c1ccc(N(CCO)CCO)c2c1no[n+]2[O-]
active: [1]; [8] 92% | [1]; at 50.0 µM 81.4% | [2]; [8] 70% | [3]; [8] 83% | [6]; [8] 90% | [6]; at 50.0 µM 78.8%
inactive: [1]; [7] 39% | [2]; [7] 25% | [2]; at 50.0 µM 54.4% | [3]; [7] 35% | [3]; at 50.0 µM 69.2% | [4]; [7] 8% | [4]; [8] 44% | [4]; at 50.0 µM 44.3% | [5]; [7] 4% | [5]; [8] 40% | [5]; at 50.0 µM 61.5% | [6]; [7] 42%
